# Screening data (PubChem)
# In the library only some 4.4% were active in any assay of this set; here they are far more common.
# TIM10 inh: growth inhibitors of isogenic TIM10 control yeast, primary screen, counter-screen for tim10-1 yeast inhibitor project, luminescence, uHTS. S. cerevisiae TIM10 strain growth, BacTiter-Glo luminescence, 24 h. inhibition, % at 10 µM. 330,000 compounds, 1.4% hits. AID 463195, 2010;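 active means inhibition of 40% or more at the single tested concentration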;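 further: wild-type TIM10 isogenic control strain grown at permissive 25 °C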
# tim23-1 inh: growth inhibitors of tim23-1 mutant yeast, primary screen, luminescence, uHTS; S. cerevisiae tim23-1 growth, BacTiter-Glo luminescence, 24 h; AID 463212, 2010; 330,000 compounds, 1.3% hits; inhibition, % at 20 µM;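 active means growth inhibition of the mutant yeast at or above 50%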;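 further: temperature-sensitive mutant grown at 25 °C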
# tim10-1 inh: growth inhibitors of tim10-1 mutant yeast, primary screen, luminescence, uHTS | S. cerevisiae tim10-1 ts strain growth, BacTiter-Glo, 24 h | inhibition, % at 20 µM | 330,000 compounds, 2.2% hits | AID 463190, 2010;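 active means inhibition of at least 40%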;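 further: mutant grown at 25 °C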
# PfHsp90 yeast 2: growth inhibition of PfHsp90-expressing yeast, primary screen, antimalarial PfHsp90 inhibitor project, S. cerevisiae, BacTiter-Glo luminescence, single point, set 2. BacTiter-Glo ATP, 48 h; yeast lacking PDR1 and PDR3 efflux regulators. inhibition, % at 9.4 µM. 310,000 compounds, 0.32% hits. AID 504621, 2011;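 active means every replicate shows inhibition above about 80%, whatever the replicate mean, limit read from the data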
# Mot1-301 SUMO: yeast Mot1-301 growth rescue at high temperature, primary screen, SUMOylation pathway inhibitor project, S. cerevisiae, ATP luminescence, 38.5C. S. cerevisiae Mot1-301 growth rescue; percent above DMSO median, 100 means doubled. growth rescue, % at 18.8 µM. 320,000 compounds, 1% hits. AID 2716, 2010;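 active means every valid replicate shows activation above 250% relative to neutral control wells; inactive means the rest, any valid replicate at or below 250%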
# tim10-1 confirm: growth inhibitors of tim10-1 mutant yeast, confirmation, single concentration, luminescence, S. cerevisiae; inhibition, % at 20 µM; AID 463213, 2010; shares compounds with tim10-1 inh; S. cerevisiae tim10-1 ts strain growth, BacTiter-Glo, 24 h; 7,400 compounds, 56% hits;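 active means inhibition of yeast growth at or above a set limit in either of two repeat tests at 20 µM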;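 further: tim10-1 mutant grown at permissive 25 °C to find synthetic lethal compounds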
# A number is an active result; - = inactive; . = no result given.
SMILES,TIM10 inh,tim23-1 inh,tim10-1 inh,PfHsp90 yeast 2,Mot1-301 SUMO,tim10-1 confirm
CC1C(=O)C(C)C(c2ccc(Br)cc2)NC1c1ccc(Br)cc1 (centres undefined),-,-,48.2,-,-,-
O=C(c1ccc(Cn2cc(Br)cn2)cc1)N1CCN(c2ccccc2)CC1,-,-,52,.,-,44
O=C(Nc1ccc(Oc2cccnc2)cc1)C1CCN(Cc2cc(Cl)ccc2O)CC1,-,-,49,-,-,-
CC1CCCN(C(=S)SCC(=O)c2cc(Br)cc(Br)c2O)C1 (centres undefined),-,-,50,.,-,46
CCc1ccc(-n2nc3cc(C)c(N)cc3n2)cc1,-,-,-,-,-,.
CCOC(=O)N1CCN(S(=O)(=O)c2ccc(C(=O)N(CCCN(C)C)c3nc4ccc(CC)cc4s3)cc2)CC1,-,-,43,-,-,-
O=S(=O)(Cc1ncc(C(F)(F)F)cc1Cl)c1ccccc1,-,-,-,-,-,.
COc1ccc(/C=N/NC(=O)c2ccc3c(c2)OCCO3)cc1[N+](=O)[O-],-,-,-,-,-,.
O=c1[nH]c2ccc(S(=O)(=O)N3CCCCC3)cc2s1,-,-,-,-,-,.
COc1ccc(-c2nnc(SCC(=O)N3CCc4ccccc4C3)o2)cc1,-,-,43,-,-,-
Nc1cc(-c2ccc(Br)cc2)nn1Cc1ccccc1,.,.,.,-,.,.
C[C@@H]1CCC(=O)N(C[C@@H](C)CSc2ccc(Br)cc2)CC1,-,-,-,-,-,.
COC(=O)c1ccc(N2CCN(c3ccccc3)CC2)c(N)c1,-,-,80,-,-,-
CC1CCCN(C(=O)COC(=O)CNC(=O)c2sc3ccccc3c2Cl)C1 (centres undefined),-,-,-,-,-,.
C=CCn1c(N)c(C(=O)Nc2cccc(C)c2)c2nc3ccccc3nc21,-,-,61.0,-,-,48.6
Cc1cc(NC(=S)Nc2ccccc2)ccc1Br,-,-,41,-,-,-
COc1ccc(C/C(C)=N/NS(=O)(=O)c2ccc(Br)cc2)cc1,-,-,-,-,-,.
CC(=O)c1c(C)[nH]c(C(=O)CN2C(=O)NC3(CCCCC3C)C2=O)c1C (centres undefined),-,-,-,-,.,.
CCN1CCN(S(=O)(=O)c2ccc(Cl)c(C(=O)N(C)Cc3ccc(F)cc3)c2)CC1,-,-,-,.,-,.
CC(NC(=O)c1ccco1)C(c1cccs1)N1CCN(c2ccc(F)cc2)CC1 (centres undefined),-,-,47,-,-,-
CCOC(=O)c1ccc(NC(=O)c2sc3nc4n(c(=O)c3c2C)CCC4)cc1,-,-,47.9,-,-,-
O=C(NCc1ccco1)c1nn2c(C(F)(F)F)cc(-c3cccs3)nc2c1Cl,-,-,-,-,-,.
CC1C(=O)N2CCCc3cc(NC(=O)COc4ccccc4)cc1c32 (centres undefined),-,-,-,.,-,.
CCN1CCN(c2c(Cl)cccc2NC(=O)c2ccc([N+](=O)[O-])o2)CC1,-,-,-,.,-,.
COc1ccc(OC)c(CNS(=O)(=O)c2cn(C)cn2)c1,-,-,-,-,-,.
SMILES,TIM10 inh,tim23-1 inh,tim10-1 inh,PfHsp90 yeast 2,Mot1-301 SUMO,tim10-1 confirm
COc1ccccc1CCC(=O)OCC(=O)NC1CC1,-,-,-,-,-,.
CSC1=NSC2=NC(=O)/C(=C/c3coc4ccccc4c3=O)C(=N)N12,.,.,.,-,-,.
Cc1cc(C(=O)NNC(=O)/C=C/c2ccco2)c(C)o1,-,-,-,-,.,.
O=C(CCCC(=O)c1ccccc1)NCc1ccccc1,-,-,-,-,-,.
Cc1ccc(-n2nnnc2SCC(=O)N2CCc3ccccc3C2)c(C)c1,-,-,44,-,-,32
CCN(CC)c1ccc(NC(=O)CCCCCN2C(=O)c3ccccc3C2=O)cc1,-,-,46.1,.,-,41.7
CC1CCCCN1CC(O)COCc1ccccc1 (centres undefined),.,.,.,-,-,.
Cc1cc(C(=O)Cn2nc(C(=O)O)c3ccccc3c2=O)c(C)n1-c1ccccc1,-,-,42.5,-,-,-
Nc1nc(SCCO)[nH]c(=O)c1NC(=O)c1ccc(Br)o1,-,-,-,-,-,.
COc1ccc(NC(=O)N(CCC(C)C)C(C)c2ccccn2)c(OC)c1 (centres undefined),-,-,41,-,-,-
CC(C)Cn1c(=O)c2ccccc2n2c(CCC(=O)O)nnc12,-,-,-,-,-,.
Cc1cccc(C(=O)O/N=C2\CCSc3ccc(C)cc32)c1,-,-,-,-,-,.
CC(C(=O)N1CCN(c2ccc(Cl)cc2)CC1)c1ncc(C(F)(F)F)cc1Cl (centres undefined),-,-,43,-,-,-
COc1ccc([N+](=O)[O-])cc1NC(=S)Nc1ccccc1,-,-,-,-,-,.
Cc1ccc(CCNC(=O)C2CCN(S(=O)(=O)c3ccc4nc5c(c(C(=O)O)c4c3)CCCC5)CC2)cc1,-,-,-,-,-,.
CCCN(CCC)C(=O)c1cc(-c2ccc3c(c2)OCO3)nc2ccccc12,-,-,45,-,-,-
O=c1nc(/C=C/c2ccc(-c3ccc(F)cc3)o2)cc(C(F)(F)F)[nH]1,-,-,47.2,.,-,31.0
Nc1c(C(=O)Nc2ccccc2)c2nc3ccccc3nc2n1CCCN1CCOCC1,-,-,64.4,-,-,44.2
C=C1[C@@H](O)[C@H](CC(C)C)N(Cc2ccccc2Br)S1(=O)=O,.,.,.,-,.,.
COc1cc(Cl)c(C)cc1NC(=O)CSc1ccc(NC(C)=O)cc1,-,-,42,-,-,-
COc1ccc(CC(=O)NCCc2ccc(Cl)cc2Cl)cc1,-,-,40.3,-,-,-
CCCNC(=S)N1CCN(c2nc(C)nc3sc4c(c23)CCCC4)CC1,-,-,43,-,-,-
CN1C(=O)/C(=C/c2cccc(Cl)c2)Sc2ccc(C(=O)N3CCCC3)cc21,-,-,51.9,.,-,-
CCn1c(=O)c(C(=O)NNC(=O)c2cccc(Cl)c2)c(O)c2ccccc21,-,-,46.1,-,-,51.4
CCCCn1c(/N=C/c2c[nH]c3ccccc23)nc2ccccc21,-,-,40.7,-,-,-
Cc1ccc2c(CNCc3ccccc3)cc(=O)oc2c1,-,-,-,-,-,.
COc1cc(C(=O)NC(=S)Nc2ccc(Cc3ccncc3)cc2)cc(OC)c1OC,-,-,47,-,-,35
COc1ccc(CC(=O)OCC(=O)NC(=O)NC23CC4CC(CC(C4)C2)C3)cc1,-,-,40,-,-,-
Cc1ccc(S(=O)(=O)N(C)C)cc1NC(=O)COC(=O)Cc1ccccc1F,-,-,-,.,-,.
Cc1cc(OCc2cc(C(=O)NC(C)c3c(C)nn(C)c3C)no2)cc(C)c1Cl (centres undefined),-,-,46,-,-,-
